Test results reported in PubChem BioAssay (Tox21).
Records with an inconclusive call do not appear. The source made the active and inactive calls. Calls come from the whole dose curve; as a rule, active = well fitted curve in the direction sought with a large enough effect in the repeat runs; inconclusive = weak or mixed curves; inactive = no such curve, though single readings can be large; an effect the other way counts as inactive or inconclusive.

What follows are molecules tested against Cytochrome P450 2C9 (Homo sapiens) (UniProt P11712) (assay: Cytochrome P450 Family 2 Subfamily C Member 9 (CYP2C9) small molecule antagonists: luciferase reporter qHTS assay (AID 1671198)). Conditions: P450-Glo CYP2C9 enzyme assay, luciferin luminescence; series mostly up to 115 µM; activity change, negative = inhibition: at the top concentration.
How it was run: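 Enzyme-substrate mix preincubated with compound 10 min at room temperature; reaction started with NADPH regeneration solution, 1 h 37C. Luminescent luciferin product read after 20 min detection reagent.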
% is set by controls: 0 for no effect and ±100 for the full control effect; potency is the fitted concentration of half-maximal effect.
Note: nearly all actives have a fitted effect of over 50% in size.

Cytochrome P450 2C9 (Homo sapiens), sequence (P11712 whole entry, looked up): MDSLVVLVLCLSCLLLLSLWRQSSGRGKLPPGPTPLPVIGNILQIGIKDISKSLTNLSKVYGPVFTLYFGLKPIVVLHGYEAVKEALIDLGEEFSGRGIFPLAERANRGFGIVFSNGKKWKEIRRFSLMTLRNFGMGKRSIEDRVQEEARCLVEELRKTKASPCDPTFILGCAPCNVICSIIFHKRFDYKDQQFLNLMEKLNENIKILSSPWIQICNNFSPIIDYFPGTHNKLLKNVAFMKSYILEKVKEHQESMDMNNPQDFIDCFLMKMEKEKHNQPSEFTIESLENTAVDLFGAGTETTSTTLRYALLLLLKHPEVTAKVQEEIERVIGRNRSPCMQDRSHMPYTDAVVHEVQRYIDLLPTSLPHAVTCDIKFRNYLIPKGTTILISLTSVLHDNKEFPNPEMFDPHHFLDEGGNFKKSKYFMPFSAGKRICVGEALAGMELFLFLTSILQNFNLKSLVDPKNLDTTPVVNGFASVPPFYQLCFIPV

SMILES | Potency | activity change, negative = inhibition
COC(=O)c1ccc(I)cc1S(=O)(=O)NC(=O)Nc1nc(C)nc(OC)n1 | 34.1 µM (active) | 
ClCCOCCOCCCl |  | -0.711% (inactive)
CC1=CCCC(C)(C)C12CCC(C)O2 (centres undefined) | 79.6 µM (active) | 
Nc1cc(C(=O)O)c(O)c(S(=O)(=O)O)c1 |  | -14.7% (inactive)
O=C1C(O)=C(O)C(=O)C(O)=C1O |  | 3.6% [at 53 µM] (inactive)
CCOCC(O)COc1ccc(NC(=O)CC[S+](C)C)cc1 (centres undefined) |  | -6.99% [at 53 µM] (inactive)
C=CC(=O)OCCOCCOC(=O)C=C |  | -9.07% (inactive)
COS(=O)(=O)C(F)(F)F |  | -15% (inactive)
CNCCCCOc1ccccc1Cc1ccccc1 |  | -3.24% [at 53 µM] (inactive)
CC(C)(O)c1ccc(CNC(=O)c2cccnc2Oc2ccc(F)cc2)cc1 | 22.4 µM (active) | 
CC1=CC[C@H](C(C)C)C=C1 | 39.9 µM (active) | 
CCN(CC)CCNC(=O)c1cc(Br)c(N)cc1OC |  | 9.7% [at 53 µM] (inactive)
CCCn1cnc2c1c(=O)n(CCCCC(C)=O)c(=O)n2C |  | -0.281% [at 53 µM] (inactive)
Cc1ncc(CO)c(C=O)c1O |  | 9.85% [at 53 µM] (inactive)
CCCCOC(=O)CCCCCCCC(=O)OCCCC | 44.8 µM (active) | 
NCc1ccccc1Sc1ccccc1CO | 9.77 µM (active) | 
O=C(O)c1ccco1 |  | -17% (inactive)
COc1ccc(S(=O)(=O)N2C(=O)[C@@](c3ccccc3OC)(N3C[C@H](O)C[C@H]3C(=O)N(C)C)c3cc(Cl)ccc32)c(OC)c1 | 39.9 µM (active) | 
Cc1cccc(C)c1NC(=O)CN(CC(=O)O)CC(=O)O |  | -2.94% [at 53 µM] (inactive)
O=C(O)c1nc(Cl)c(Cl)c(Cl)c1Cl | 39.9 µM (active) | 
O=CC1CC=CCC1 (centres undefined) |  | -15.3% (inactive)
CCOC(=O)c1cccnc1 |  | -0.72% [at 53 µM] (inactive)
CN(C)c1ccc(/C=C/c2ccc([N+](=O)[O-])cc2)cc1 |  | -1.18% [at 10.5 µM] (inactive)
O=S(c1cc(Cl)cc(Cl)c1O)c1cc(Cl)cc(Cl)c1O | 17.4 µM (active) | 
COCC(C)OC(C)=O (centres undefined) |  | -8.98% (inactive)
C/C=C/C(=O)CC |  | -11% [at 23.6 µM] (inactive)
CN(C)CCN(Cc1ccccc1)c1ccccn1 |  | 0.665% [at 53 µM] (inactive)
CCCCCCCC/C=C\CCCCCCCC(=O)OCC | 71 µM (active) | 
Nc1ccccc1S(=O)(=O)c1ccccc1 |  | 64.3% (inactive)

Each molecule was assayed against Cytochrome P450 1A2 (Homo sapiens) (UniProt P05177) (assay: Cytochrome P450 Family 1 Subfamily A Member 2 (CYP1A2) small molecule antagonists: luciferase reporter qHTS assay (AID 1671199)). Conditions: P450-Glo CYP1A2 enzyme, luciferin luminescence, 1 h; series mostly up to 53 µM; activity change, negative = inhibition: at the top concentration.
How it was run: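 Inhibition of CYP1A2 conversion of proluciferin to luciferin, detected by luminescence. Reaction run 1 h at room temperature with NADPH regeneration after brief compound preincubation.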

Cytochrome P450 1A2 (Homo sapiens), sequence (P05177 whole entry, looked up): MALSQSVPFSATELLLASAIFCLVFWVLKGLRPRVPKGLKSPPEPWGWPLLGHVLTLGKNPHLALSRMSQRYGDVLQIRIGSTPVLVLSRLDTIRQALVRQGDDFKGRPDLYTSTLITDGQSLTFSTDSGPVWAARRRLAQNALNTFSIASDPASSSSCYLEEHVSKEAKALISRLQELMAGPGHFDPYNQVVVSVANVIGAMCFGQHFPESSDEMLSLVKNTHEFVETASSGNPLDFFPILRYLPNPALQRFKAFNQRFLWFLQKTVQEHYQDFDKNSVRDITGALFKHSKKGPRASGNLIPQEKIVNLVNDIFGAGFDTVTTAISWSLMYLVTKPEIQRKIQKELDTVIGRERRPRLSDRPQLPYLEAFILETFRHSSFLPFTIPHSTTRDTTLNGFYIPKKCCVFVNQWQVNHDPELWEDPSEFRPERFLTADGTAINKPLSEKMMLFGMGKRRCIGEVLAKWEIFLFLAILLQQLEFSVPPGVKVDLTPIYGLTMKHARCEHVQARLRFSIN

SMILES | Potency | activity change, negative = inhibition
C#CCN(C)CCCOc1ccc(Cl)cc1Cl | 1.82 µM (active) | 
Cc1ccc(C(=O)Oc2ccc(C(O)CNC(C)(C)C)cc2OC(=O)c2ccc(C)cc2)cc1 (centres undefined) |  | -21.6% (inactive)
CCOC(=O)C1=C[C@]2(CC)CCCN3CCc4c(n1c1ccccc41)[C@@H]32 |  | -13.5% (inactive)
COc1cc2nc(N3CCN(C(=O)C4COc5ccccc5O4)CC3)nc(N)c2cc1OC (centres undefined) |  | 5.5% (inactive)
CN(C)C(=O)NC1(c2ccccc2)CCN(CC[C@@]2(c3ccc(F)c(F)c3)CN(C(=O)c3ccccc3)CCO2)CC1 |  | -6.76% [at 115 µM] (inactive)
OCc1cc(C(O)CNCCCCCCOCCCCc2ccccc2)ccc1O (centres undefined) |  | 0.0753% (inactive)
C#Cc1cccc(Nc2ncnc3cc(OCCOC)c(OCCOC)cc23)c1 |  | -5.56% (inactive)
C[C@@H]1C[C@H]2[C@@H]3CCC4=CC(=O)C=C[C@]4(C)[C@@]3(F)[C@@H](O)C[C@]2(C)[C@@]1(O)C(=O)COC(=O)c1ccncc1 |  | 5.83% (inactive)
CC(C)C[C@H]1C(=O)N2CCC[C@H]2[C@]2(O)O[C@](NC(=O)[C@@H]3C=C4c5cccc6[nH]c(Br)c(c56)C[C@H]4N(C)C3)(C(C)C)C(=O)N12 |  | -20.5% (inactive)
COc1cccc(N(C)C(=S)Oc2ccc3c(c2)CCCC3)n1 | 24.5 µM (active) | 

What follows are molecules tested against Voltage-gated inwardly rectifying potassium channel KCNH2 (Homo sapiens) (UniProt Q12809) (assay: Human Ether-a-go-go-Related Gene (hERG) channel small molecule antagonists: fluorescence cell-based qHTS assay (AID 1671200;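 for activity change, negative = inhibition: hERG-expressing U2OS cells given a thallium stimulus after FluxOR II dye loading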)). Conditions: hERG-U2OS cells, FluxOR thallium flux fluorescence; series mostly up to 76.8 µM; activity change, negative = inhibition: at the top concentration.
How it was run: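 Fluorescence at 540 nm emission (480 nm excitation) was recorded kinetically for 2 min at 1-second intervals once the thallium-containing stimulus reached cells previously loaded with FluxOR II dye.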

Voltage-gated inwardly rectifying potassium channel KCNH2 (Homo sapiens), sequence (Q12809 whole entry, looked up): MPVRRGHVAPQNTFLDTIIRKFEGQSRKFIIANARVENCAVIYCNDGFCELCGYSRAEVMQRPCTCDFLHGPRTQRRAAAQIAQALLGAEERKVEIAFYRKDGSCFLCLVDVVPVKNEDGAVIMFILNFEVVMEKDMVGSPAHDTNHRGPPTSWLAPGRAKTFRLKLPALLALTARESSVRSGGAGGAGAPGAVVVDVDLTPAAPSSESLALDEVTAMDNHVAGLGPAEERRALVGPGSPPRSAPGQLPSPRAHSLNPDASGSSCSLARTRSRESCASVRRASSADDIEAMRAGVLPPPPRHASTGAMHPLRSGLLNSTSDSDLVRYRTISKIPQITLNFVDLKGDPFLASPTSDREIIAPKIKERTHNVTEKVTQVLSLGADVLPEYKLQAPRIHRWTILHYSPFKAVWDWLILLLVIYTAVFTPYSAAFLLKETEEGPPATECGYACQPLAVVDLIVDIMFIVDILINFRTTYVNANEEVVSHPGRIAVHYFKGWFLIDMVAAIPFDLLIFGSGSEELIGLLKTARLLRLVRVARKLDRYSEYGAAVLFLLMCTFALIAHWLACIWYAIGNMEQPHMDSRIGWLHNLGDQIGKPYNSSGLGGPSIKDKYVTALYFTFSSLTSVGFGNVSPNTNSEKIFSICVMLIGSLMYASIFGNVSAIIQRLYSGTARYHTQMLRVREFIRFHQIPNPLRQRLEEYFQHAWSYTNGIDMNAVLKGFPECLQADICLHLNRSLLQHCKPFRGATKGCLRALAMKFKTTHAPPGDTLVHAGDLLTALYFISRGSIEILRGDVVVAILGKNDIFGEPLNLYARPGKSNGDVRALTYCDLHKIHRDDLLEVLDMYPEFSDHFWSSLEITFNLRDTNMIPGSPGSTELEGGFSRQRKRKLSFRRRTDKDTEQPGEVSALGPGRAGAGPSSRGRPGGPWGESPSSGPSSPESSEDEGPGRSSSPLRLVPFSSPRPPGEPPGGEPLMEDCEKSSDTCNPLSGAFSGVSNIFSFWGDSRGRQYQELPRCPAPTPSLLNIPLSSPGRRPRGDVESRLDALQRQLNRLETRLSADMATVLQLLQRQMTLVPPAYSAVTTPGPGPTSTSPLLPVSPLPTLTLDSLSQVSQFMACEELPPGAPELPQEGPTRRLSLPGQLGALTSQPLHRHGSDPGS

SMILES | activity change, negative = inhibition | Potency
COC(=O)c1ccc(I)cc1S(=O)(=O)NC(=O)Nc1nc(C)nc(OC)n1 | 2.72% (inactive) | 
ClCCOCCOCCCl | 4.77% (inactive) | 
CC1=CCCC(C)(C)C12CCC(C)O2 (centres undefined) | -6.51% (inactive) | 
Nc1cc(C(=O)O)c(O)c(S(=O)(=O)O)c1 | 0.508% (inactive) | 
O=C1C(O)=C(O)C(=O)C(O)=C1O | -1.29% [at 35.3 µM] (inactive) | 
CCOCC(O)COc1ccc(NC(=O)CC[S+](C)C)cc1 (centres undefined) | 0.552% [at 35.3 µM] (inactive) | 
C=CC(=O)OCCOCCOC(=O)C=C | 24.6% (inactive) | 
COS(=O)(=O)C(F)(F)F | 11% (inactive) | 
C#CCN(C)CCCOc1ccc(Cl)cc1Cl |  | 8.49 µM (active)
CNCCCCOc1ccccc1Cc1ccccc1 |  | 3.38 µM (active)
Cc1ccc(C(=O)Oc2ccc(C(O)CNC(C)(C)C)cc2OC(=O)c2ccc(C)cc2)cc1 (centres undefined) |  | 6.74 µM (active)
CC(C)(O)c1ccc(CNC(=O)c2cccnc2Oc2ccc(F)cc2)cc1 | -4.41% (inactive) | 
CC1=CC[C@H](C(C)C)C=C1 | -5.26% (inactive) | 
CCOC(=O)C1=C[C@]2(CC)CCCN3CCc4c(n1c1ccccc41)[C@@H]32 |  | 0.151 µM (active)
CCCn1cnc2c1c(=O)n(CCCCC(C)=O)c(=O)n2C | 2.85% [at 35.3 µM] (inactive) | 
Cc1ncc(CO)c(C=O)c1O | -2.27% [at 35.3 µM] (inactive) | 
CCCCOC(=O)CCCCCCCC(=O)OCCCC | -12.4% (inactive) | 
NCc1ccccc1Sc1ccccc1CO | -5.82% [at 35.3 µM] (inactive) | 

SMILES | activity change, negative = inhibition | Potency
OCc1cc(C(O)CNCCCCCCOCCCCc2ccccc2)ccc1O (centres undefined) |  | 2.68 µM (active)
O=C(O)c1ccco1 | 0.0348% (inactive) | 
Cc1cccc(C)c1NC(=O)CN(CC(=O)O)CC(=O)O | 0.677% [at 35.3 µM] (inactive) | 
C#Cc1cccc(Nc2ncnc3cc(OCCOC)c(OCCOC)cc23)c1 | 2.74% [at 35.3 µM] (inactive) | 
C[C@@H]1C[C@H]2[C@@H]3CCC4=CC(=O)C=C[C@]4(C)[C@@]3(F)[C@@H](O)C[C@]2(C)[C@@]1(O)C(=O)COC(=O)c1ccncc1 | 0.213% [at 35.3 µM] (inactive) | 
O=C(O)c1nc(Cl)c(Cl)c(Cl)c1Cl | -4.7% (inactive) | 
O=CC1CC=CCC1 (centres undefined) | -9.79% (inactive) | 
CC(C)C[C@H]1C(=O)N2CCC[C@H]2[C@]2(O)O[C@](NC(=O)[C@@H]3C=C4c5cccc6[nH]c(Br)c(c56)C[C@H]4N(C)C3)(C(C)C)C(=O)N12 | -13% [at 35.3 µM] (inactive) | 
CCOC(=O)c1cccnc1 | 1.28% [at 35.3 µM] (inactive) | 
CN(C)c1ccc(/C=C/c2ccc([N+](=O)[O-])cc2)cc1 | 3.51% [at 6.97 µM] (inactive) | 
O=S(c1cc(Cl)cc(Cl)c1O)c1cc(Cl)cc(Cl)c1O | -5.28% [at 35.3 µM] (inactive) | 
COCC(C)OC(C)=O (centres undefined) | -2.02% (inactive) | 
C/C=C/C(=O)CC | 2.39% [at 15.8 µM] (inactive) | 
COc1cccc(N(C)C(=S)Oc2ccc3c(c2)CCCC3)n1 | -18.2% [at 35.3 µM] (inactive) | 
CN(C)CCN(Cc1ccccc1)c1ccccn1 |  | 9.52 µM (active)
CCCCCCCC/C=C\CCCCCCCC(=O)OCC | 1.25% (inactive) | 
Nc1ccccc1S(=O)(=O)c1ccccc1 | 4.05% (inactive) | 
